# Laboratory results: PubChem BioAssay (Tox21)
# Values without a mark were called inactive. Records with an inconclusive call do not appear. Where a call stands in place of a potency, no number is given. Activity calls are given as the source filed them. Unless noted, calls come from the whole dose curve; as a rule, active = well fitted curve in the direction sought with a large enough effect in the repeat runs; inconclusive = weak or mixed curves; inactive = no such curve, though single readings can be large; an effect the other way counts as inactive or inconclusive.
# Assays:
# [1] = qHTS assay for small molecule agonists of the p53 signaling pathway (AID 651631; calls by dose curve; note: nearly all actives have a fitted effect of over 15% in size)
# In short: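 p53RE-bla HCT-116 cells; compounds 16 h, 37 °C; LiveBLAzer B/G FRET substrate 2 h RT; fluorescence intensity read-out, qHTS format.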
# [2] = qHTS assay for small molecules that induce genotoxicity in human embryonic kidney cells expressing luciferase-tagged ATAD5 (AID 651632); note: nearly all actives have a fitted effect of over 15% in size
# In short: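 ATAD5-luc HEK293T, 2,000 cells/well; cpd or DMSO pin-transferred; 16 hr, 37C/5% CO2; Amplite 30 min RT; luminescence.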
# [3] = qHTS assay for small molecule agonists of the p53 signaling pathway - cell viability (AID 651633; calls by dose curve;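 note: p53RE-bla HCT reporter cells with a stable beta-lactamase p53 reporter; series mostly up to about 83 µM; nearly all actives have a fitted effect of over 30% in size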)
# In short: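 p53RE-bla cells were treated with compound for 16 hours at 37 C. Cytotoxicity was then measured as CellTiter-Glo luminescence after 30 min at room temperature.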
# [4] = qHTS assay for small molecules that induce genotoxicity in human embryonic kidney cells expressing luciferase-tagged ATAD5 - cell viability (AID 651634; calls by dose curve; note: nearly all actives have a fitted effect of over 25% in size)
# In short: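 Fluorescence from CellTiter-Fluor, reporting protease activity within live cells, served as the viability read-out. HEK293T cells carrying luciferase-tagged ATAD5 had been treated with compound for 15.5 hr at 37C.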
# [5] = qHTS assay for small molecule disruptors of the mitochondrial membrane potential - cell viability (AID 720634; calls by dose curve;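 note: human HepG2 liver cancer cells; series mostly up to about 83 µM; nearly all actives have a fitted effect of over 20% in size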)
# In short: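 Cells: HepG2, 2,000/well, attached overnight. Compound 1 hr, 37 C/5% CO2. +m-MPI dye, +CellTiter-Glo 30 min RT. Readout: luminescence (ATP).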
# [6] = qHTS assay for small molecule disruptors of the mitochondrial membrane potential (AID 720635); note: potency is the fitted concentration of half-maximal effect
# In short: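 HepG2 cells exposed to compound 1 hr at 37C, then Mito-MPS dye 30 min. Ratio read of aggregate (540/590 nm) versus monomer (490/535 nm) fluorescence.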
# [7] = qHTS assay to test for compound auto fluorescence at 535 nm (green) in HepG2 cells (AID 720675)
# [8] = qHTS assay to test for compound auto fluorescence at 535 nm (green) in HEK293 cells (AID 720680)
# [9] = qHTS assay to test for compound auto fluorescence at 535 nm (green) in HEK293 cell free culture (AID 720682)
# In short: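 Cell-free medium (DMEM, 10% FBS) receives compound or DMSO by pintool. Plate read directly at Ex 485/Em 535 nm. Signal converted to fluorescein equivalency.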
# [10] = qHTS assay to test for compound auto fluorescence at 590 nm (red) in HEK293 cell free culture (AID 720683)
# In short: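 Cell-free wells of DMEM with 10% FBS received compound, and intrinsic fluorescence was read at excitation/emission 540/590 nm. Values expressed as equivalence to Rose Bengal sodium.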
# [11] = qHTS assay to test for compound auto fluorescence at 590 nm (red) in HepG2 cell free culture (AID 720684)
# In short: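 Compounds are added to culture medium (MEM, 10% FBS) lacking cells, then fluorescence is read at excitation 540 nm, emission 590 nm, with Rose Bengal sodium as the equivalency standard.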
# [12] = qHTS assay to test for compound auto fluorescence at 460 nm (blue) in HepG2 cell free culture (AID 720685)
# In short: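 Compound (23 nL) or DMSO pinned into cell-free MEM with 10% FBS; blue fluorescence read at 405/460 nm excitation/emission, expressed as auto-fluorescence equivalency to triamterene.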
# [13] = qHTS assay to test for compound auto fluorescence at 535 nm (green) in HepG2 cell free culture (AID 720686)
# [14] = qHTS assay to test for compound auto fluorescence at 460 nm (blue) in HepG2 cells (AID 720687)
# In short: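 HepG2 cells in MEM with 10% FBS, attached overnight at 37 C, were exposed to compound or DMSO for 1 hr at 37 C, 5% CO2. Blue fluorescence was read at 405/460 nm, with triamterene as reference fluorophore.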
# [15] = qHTS assay to test for compound auto fluorescence at 590 nm (red) in HepG2 cells (AID 720674)
# In short: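 Fluorescence at 590 nm emission following 540 nm excitation was recorded from HepG2 wells one hour after compound transfer, with DMSO-only wells as vehicle and Rose Bengal sodium equivalency as the scale.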
# [16] = qHTS assay to test for compound auto fluorescence at 460 nm (blue) in HEK293 cells (AID 720678)
# In short: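 Cells were seeded and left to adhere for 4-5 hr at 37C. Compounds were then pin-transferred. After an overnight incubation at 37C under 5% CO2, intrinsic fluorescence at 405/460 nm was measured and referenced to triamterene.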
# [17] = qHTS assay to test for compound auto fluorescence at 590 nm (red) in HEK293 cells (AID 720679)
# In short: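 Each well held 2,000 HEK293 cells in medium containing 10% dialyzed FBS. Following 4-5 hr attachment at 37C, 23 nL test compound or DMSO was added; plates sat overnight, and red fluorescence (540/590nm) was recorded.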
# [18] = qHTS assay to test for compound auto fluorescence at 460 nm (blue) in HEK293 cell free culture (AID 720681)
# In short: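 Compounds were added to cell-free DMEM with 10% FBS and fluorescence read directly. The blue channel used 405 nm excitation and 460 nm emission, with triamterene as the reference fluorophore.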
# [19] = target: Glucocorticoid receptor (Homo sapiens) (UniProt P04150); assay: qHTS assay to identify small molecule agonists of the glucocorticoid receptor (GR) signaling pathway (AID 720691; active = well fitted activation curve with a large enough effect in the signal ratio in the repeat runs, not every such curve was filed as active; the % refers to the signal ratio)
# In short: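 Fluorescence intensity from LiveBLAzer B/G FRET substrate (2 h, room temperature) reports beta-lactamase expression driven by the glucocorticoid response element in GR-bla HeLa cells after 18 h compound exposure at 37 C.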
# [20] = target: Glucocorticoid receptor (Homo sapiens) (UniProt P04150); assay: qHTS assay to identify small molecule antagonists of the glucocorticoid receptor (GR) signaling pathway (AID 720692; active = well fitted inhibition curve with a large enough effect in the signal ratio in the repeat runs, not every such curve was filed as active; the % refers to the signal ratio)
# In short: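 HeLa GR-bla cells; cmpd + dex 5 nM final, 18 h 37 C; LiveBLAzer B/G FRET substrate 2 h RT; fluorescence intensity read. Antagonist mode, qHTS.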
# Chain of Glucocorticoid receptor (Homo sapiens) (P04150 whole entry, looked up): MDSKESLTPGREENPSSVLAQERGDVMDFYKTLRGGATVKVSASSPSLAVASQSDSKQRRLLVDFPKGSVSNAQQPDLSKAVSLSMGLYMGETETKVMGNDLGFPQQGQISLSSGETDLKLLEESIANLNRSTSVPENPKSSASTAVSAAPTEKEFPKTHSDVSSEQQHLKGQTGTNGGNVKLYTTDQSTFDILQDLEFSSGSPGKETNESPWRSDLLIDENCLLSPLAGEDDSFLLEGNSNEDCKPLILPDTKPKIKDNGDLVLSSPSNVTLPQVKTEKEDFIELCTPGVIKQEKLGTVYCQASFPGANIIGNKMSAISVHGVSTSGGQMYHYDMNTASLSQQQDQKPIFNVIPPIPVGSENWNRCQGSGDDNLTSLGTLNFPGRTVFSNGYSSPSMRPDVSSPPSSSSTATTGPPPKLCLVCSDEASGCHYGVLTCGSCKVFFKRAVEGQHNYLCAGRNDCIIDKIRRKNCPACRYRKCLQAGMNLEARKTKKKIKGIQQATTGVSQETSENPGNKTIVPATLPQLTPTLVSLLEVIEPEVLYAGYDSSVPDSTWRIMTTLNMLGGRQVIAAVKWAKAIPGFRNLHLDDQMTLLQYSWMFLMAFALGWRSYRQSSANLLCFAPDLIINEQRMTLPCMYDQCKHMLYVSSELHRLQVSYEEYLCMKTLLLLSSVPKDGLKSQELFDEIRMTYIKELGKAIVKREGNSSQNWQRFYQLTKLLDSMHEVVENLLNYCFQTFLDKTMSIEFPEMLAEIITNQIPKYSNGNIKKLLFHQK
smiles,measurement,setting,value
OCc1c2ccccc2cc2ccccc12,Potency,[1],inactive
same,Potency,[2],inactive
same,Potency,[3],inactive
same,Potency,[4],inactive
same,Potency,[5],inactive
same,Potency,[6],30.7 µM (active)
same,outcome,[7],inactive
same,outcome,[8],inactive
same,outcome,[9],inactive
same,outcome,[10],inactive
same,outcome,[11],inactive
same,outcome,[12],inactive
same,outcome,[13],inactive
same,outcome,[14],inactive
COc1ccc(S(=O)(=O)Nc2nnc(CC(C)C)s2)cc1,Potency,[1],inactive
same,Potency,[2],inactive
same,Potency,[3],inactive
same,Potency,[4],inactive
same,Potency,[5],inactive
same,outcome,[15],inactive
same,outcome,[7],inactive
same,outcome,[16],inactive
same,outcome,[17],inactive
same,outcome,[8],inactive
same,outcome,[18],inactive
same,outcome,[9],inactive
same,outcome,[10],inactive
same,outcome,[11],inactive
same,outcome,[12],inactive
same,outcome,[13],inactive
same,outcome,[14],inactive
same,Potency,[19],inactive
same,Potency,[20],inactive
O=C(C(Cl)Cl)N1CCOC12CCCCC2,Potency,[1],inactive
same,Potency,[2],inactive
same,Potency,[3],inactive
same,Potency,[4],inactive
same,Potency,[5],inactive
same,outcome,[15],inactive
same,outcome,[7],inactive
same,outcome,[16],inactive
same,outcome,[17],inactive
same,outcome,[8],inactive
same,outcome,[18],inactive
same,outcome,[9],inactive
same,outcome,[10],inactive
same,outcome,[11],inactive
same,outcome,[12],inactive
same,outcome,[13],inactive
same,outcome,[14],inactive
same,Potency,[19],inactive
same,Potency,[20],inactive
CCCCOc1cc(C(=O)NCCN(CC)CC)c2ccccc2n1,Potency,[1],inactive
same,Potency,[2],inactive
same,Potency,[3],inactive
same,Potency,[4],inactive
same,Potency,[5],inactive
same,"fluorescence, relative to Rose Bengal",[15],-0.403% [at 18.6 µM]
same,"fluorescence, % of fluorescein control",[7],0.0079% [at 18.6 µM]
same,"fluorescence, % of triamterene",[16],-0.0164% [at 18.6 µM]
same,"fluorescence, % of fluorescein",[8],0.0154% [at 18.6 µM]
same,"fluorescence, % of fluorescent control",[18],0.0819% [at 18.6 µM]
same,activity change,[9],-0.0175% [at 18.6 µM]
same,"fluorescence, % of fluorescent control",[10],-0.187% [at 18.6 µM]
same,"fluorescence, % of Rose Bengal",[11],0.52% [at 18.6 µM]
same,"fluorescence, % of fluorescent control",[12],0.0544% [at 18.6 µM]
same,"fluorescence, % of fluorescein control",[13],-0.0334% [at 18.6 µM]
same,"fluorescence, % of fluorescent control",[14],-0.0681% [at 18.6 µM]
same,Potency,[19],inactive
CCC(=O)O[C@]1(C(=O)SCF)[C@H](C)C[C@H]2[C@@H]3C[C@H](F)C4=CC(=O)C=C[C@]4(C)[C@@]3(F)[C@@H](O)C[C@@]21C,Potency,[1],inactive
same,Potency,[2],inactive
same,Potency,[3],inactive
same,Potency,[4],inactive
same,Potency,[5],inactive
same,Potency,[6],7.17 µM (active)
same,"fluorescence, % of fluorescein control",[7],0.0108% [at 18.6 µM]
same,"fluorescence, % of fluorescent control",[17],-0.0536% [at 18.6 µM]
same,"fluorescence, % of fluorescein",[8],0.0173% [at 18.6 µM]
same,"fluorescence, % of fluorescent control",[18],0.0707% [at 18.6 µM]
same,activity change,[9],0.0558% [at 18.6 µM]
same,"fluorescence, % of fluorescent control",[10],-0.193% [at 18.6 µM]
same,"fluorescence, % of Rose Bengal",[11],0.622% [at 18.6 µM]
same,"fluorescence, % of fluorescent control",[12],0.0563% [at 18.6 µM]
same,"fluorescence, % of fluorescein control",[13],0.0971% [at 18.6 µM]
CCCCCCC,Potency,[1],inactive
same,Potency,[2],inactive
same,Potency,[3],inactive
same,Potency,[4],inactive
same,Potency,[5],inactive
same,Potency,[6],inactive
same,outcome,[15],inactive
same,outcome,[7],inactive
same,outcome,[17],inactive
same,outcome,[8],inactive
same,outcome,[10],inactive
same,outcome,[11],inactive
same,outcome,[12],inactive
same,outcome,[13],inactive
same,outcome,[14],inactive
same,Potency,[19],inactive
CCCCNCCCC,Potency,[1],inactive
same,Potency,[2],inactive
same,Potency,[3],inactive
same,Potency,[4],inactive
same,Potency,[5],inactive
same,outcome,[15],inactive
same,outcome,[7],inactive
same,outcome,[16],inactive
same,outcome,[17],inactive
same,outcome,[8],inactive
same,outcome,[18],inactive
same,outcome,[9],inactive
same,outcome,[10],inactive
same,outcome,[11],inactive
same,outcome,[12],inactive
same,outcome,[13],inactive
same,outcome,[14],inactive
same,Potency,[20],inactive
Cc1ccsc1C(=CCCN1CCC[C@@H](C(=O)O)C1)c1sccc1C,Potency,[1],inactive
same,Potency,[2],inactive
same,Potency,[3],inactive
same,Potency,[4],inactive
same,Potency,[5],inactive
same,outcome,[15],inactive
same,outcome,[7],inactive
same,outcome,[16],inactive
same,outcome,[17],inactive
same,outcome,[8],inactive
same,outcome,[9],inactive
same,outcome,[10],inactive
same,outcome,[11],inactive
same,outcome,[12],inactive
same,outcome,[13],inactive
same,outcome,[14],inactive
C[C@@H](N)C(=O)O,Potency,[1],inactive
same,Potency,[2],inactive
same,Potency,[3],inactive
same,Potency,[4],inactive
same,Potency,[5],inactive
same,outcome,[15],inactive
same,outcome,[7],inactive
same,outcome,[16],inactive
same,outcome,[17],inactive
same,outcome,[8],inactive
same,outcome,[18],inactive
same,outcome,[9],inactive
same,outcome,[10],inactive
same,outcome,[11],inactive
same,outcome,[12],inactive
same,outcome,[13],inactive
same,Potency,[19],inactive
same,Potency,[20],inactive
Cc1ccc([N+](=O)[O-])cc1Cl,Potency,[1],inactive
same,Potency,[2],inactive
same,Potency,[3],inactive
same,Potency,[5],inactive
same,outcome,[7],inactive
same,outcome,[16],inactive
same,outcome,[17],inactive
same,outcome,[8],inactive
same,outcome,[18],inactive
same,outcome,[9],inactive
same,outcome,[10],inactive
same,outcome,[11],inactive
same,outcome,[12],inactive
same,outcome,[13],inactive
same,Potency,[19],inactive
same,Potency,[20],inactive
OCC(CBr)(CBr)CBr,Potency,[1],inactive
same,Potency,[2],inactive
same,Potency,[3],inactive
same,Potency,[4],inactive
same,Potency,[5],inactive
same,outcome,[7],inactive
same,outcome,[16],inactive
same,outcome,[17],inactive
same,outcome,[8],inactive
same,outcome,[18],inactive
same,outcome,[10],inactive
same,outcome,[11],inactive
same,outcome,[12],inactive
same,outcome,[13],inactive
same,outcome,[14],inactive
same,Potency,[19],inactive
same,Potency,[20],inactive
C=CC1CO1 (centres undefined),Potency,[1],inactive
same,Potency,[2],inactive
same,Potency,[3],inactive
same,Potency,[5],inactive
same,Potency,[6],inactive
same,outcome,[15],inactive
same,outcome,[7],inactive
same,outcome,[16],inactive
same,outcome,[17],inactive
same,outcome,[8],inactive
same,outcome,[18],inactive
same,outcome,[9],inactive
same,outcome,[10],inactive
same,outcome,[11],inactive
same,outcome,[12],inactive
same,outcome,[13],inactive
same,outcome,[14],inactive
same,Potency,[19],inactive
CCCCCCCCCC#N,Potency,[1],inactive
same,Potency,[2],inactive
same,Potency,[3],inactive
same,Potency,[5],inactive
same,outcome,[15],inactive
same,outcome,[7],inactive
same,outcome,[17],inactive
same,outcome,[8],inactive
same,outcome,[9],inactive
same,outcome,[10],inactive
same,outcome,[11],inactive
same,outcome,[12],inactive
same,outcome,[13],inactive
same,outcome,[14],inactive
same,Potency,[19],inactive
same,Potency,[20],inactive
